These results are taken from ChEMBL document CHEMBL4513216, “Probing the Open Global Health Chemical Diversity Library for Multistage-Active Starting Points for Next-Generation Antimalarials” (ACS Infect Dis, 2020).

The structures appear in SMILES notation. Out of some 69,000 compounds screened, about 8,600 (12%) showed an effect of 50% or more. The entries come from a sample that favours strong results as a whole.

The test system of the test is Plasmodium berghei. The experiment in a line: Screen against P. berghei liver stage (PbLuc), transformed with Luciferase, at 10uM. In kind it is functional, HepG2. The settings on record: tested at 10 uM.
`Cc1ccc2c(c1)C(=O)NCC1(CCN(C(=O)c3sccc3C)CC1)O2`: the INHIBITION is 41.2%.

For the compound `CC(=O)Nc1nc(CN2CCCC2Cn2cncn2)cs1` (stereo not drawn), the INHIBITION amounted to 61.3%.

As for `Cc1nn(C)cc1C1CC(=O)Nc2c1cnn2C(C)(C)C` (stereo not drawn), the INHIBITION is -16.5%.

As to `CN(C)CCOCC1CN(C(=O)c2cccn2C)Cc2ccnn2C1` (stereo not drawn), the INHIBITION is -7.59%.

In the case of `CC(C)c1cc(NCc2csc(N(C)C)n2)nc(N)n1`, the INHIBITION was 87%.

For `Cc1ccoc1C(=O)N1C[C@@H]2COC[C@]2(COCc2cccnc2)C1`, the INHIBITION came to -34.7%.

As to `O=C(O)C1(n2cccn2)CCN(Cc2nc(-c3ccccc3)no2)CC1`, the INHIBITION is reported as 35.9%.

As for `COCCn1ccnc1C1CCN(C(=O)CSc2nnc(C)o2)CC1`, the INHIBITION is recorded as 7.24%.

Turning to `CCNS(=O)(=O)c1cccc(CSC)c1`, the INHIBITION was 19.4%.

For the compound `CCCNC(=O)c1cc(OC)c(OC)cc1N(C)S(C)(=O)=O`, the INHIBITION was 24.9%.

With `Cn1ncc2c(N3CCC(CC(=O)N4CCCC4)CC3)ncnc21`, the INHIBITION stood at 11.9%.

Take `Cc1cnn(CCC(=O)N2CCCC(c3nc(C)c(C)s3)C2)c1` (stereo not drawn): the INHIBITION turned out to be -7.35%.

As for `CCCc1n[nH]c(C2CN(C(=O)c3cc4c(s3)CCC4)CCO2)n1` (stereo not drawn), the INHIBITION came to 33.8%.

For the compound `N#Cc1cccc(CN2C[C@@H](NC(=O)C3CC3)[C@H]3OCCC[C@H]32)c1`, the INHIBITION is 42%.

Regarding `CC(C)Nc1nc2c(s1)C(=O)CN(C(=O)NCc1ccccc1)C2`, the INHIBITION was determined as 73.8%.

Take `COc1ccc(CN2CC(O)CN(C(=O)OCC(C)C)CC2=O)cc1` (stereo not drawn): the INHIBITION is given as 15.4%.

Turning to `CC(=O)N1CCN(C(=O)c2ccc3ccn(C)c3c2)CC1`, the INHIBITION turned out to be 63.3%.

`CC(C)Nc1nc(N2CCCC2)nc2c1CCN(S(C)(=O)=O)CC2`: the INHIBITION turned out to be 35.2%.

`c1cncc(CN2CCc3ncnc(C4CC4)c3CC2)c1`: the INHIBITION stood at 6.72%.

For the compound `Cn1c(CN2CCC(N3CCNC3=O)CC2)cc(=O)n(C)c1=O`, the INHIBITION stood at 29%.

As for `Cc1csc(N2CCN(Cc3ccccn3)CC2C)n1` (stereo not drawn), the INHIBITION was determined as 2.3%.

As for `Cc1noc(C)c1C(=O)NCC(c1ccc(F)cc1)N(C)C` (stereo not drawn), the INHIBITION worked out at 23.4%.

Regarding `COc1ccccc1NC(=O)CC(C)NCCc1sc(C)nc1C` (stereo not drawn), the INHIBITION stood at 71.3%.

In the case of `CCn1ccnc1CN1CCN(Cc2cc(C#N)ccc2F)CC1`, the INHIBITION was 35.9%.

Consider `CC(O)CNCc1c(C(C)C)nn(C)c1N1CCOCC1` (stereo not drawn), for which the INHIBITION came out at 3.8%.

In the case of `CN(C)CCN1CCO[C@H]2CCN(C(=O)c3cccs3)CC[C@@H]21`, the INHIBITION was 54.1%.

As for `COc1ccc(CN2CCC3(CC2)CCN(c2ncccn2)CC3)cc1`, the INHIBITION turned out to be 67.7%.

`CC(C)CCN1C2(CCN(C(=O)N(C)C)C2)c2ccccc2S1(=O)=O` (stereo not drawn): the INHIBITION turned out to be 6.55%.

As to `CO[C@H]1CCN(S(=O)(=O)N(C)C)[C@@H]2CN(Cc3cccnc3)C[C@H]12`, the INHIBITION is on record as -18.5%.

With `CSc1ccccc1C(=O)NCCC(O)c1ccco1` (stereo not drawn), the INHIBITION worked out at 45.7%.

Take `CC(C)c1cc(N2CCC(C(C)N3CCCC3)CC2)n2nccc2n1` (stereo not drawn): the INHIBITION is recorded as 73%.

Take `COc1ccccc1CNC(=O)COc1c(C)n(C)ccc1=O`: the INHIBITION was 53.6%.

For `CN(CCNC(=O)c1ccnc(-n2ccnc2)c1)C1CC1`, the INHIBITION was found to be -3.83%.

For the compound `Cc1nc(CN2C(=O)C[C@H]3[C@H]2CCN3C2CCOC2)cs1` (stereo partly drawn), the INHIBITION is -43.1%.

As for `O=C(c1ccoc1)N(Cc1cccnc1)C1CC1`, the INHIBITION was found to be 17.1%.

For `CN(Cc1cn2c(n1)CN(C(=O)c1ccc[nH]1)CC2)Cc1ccco1`, the INHIBITION was 7.31%.

As for `O=C(c1ccc[nH]1)N1CCc2nnc(Cn3cccc3)n2CC1`, the INHIBITION is listed as -6.25%.

For the compound `COc1cccc(CNC(=O)c2ccccc2-n2cc(CN)cn2)c1`, the INHIBITION is on record as 5.11%.

On to `COc1ccc(Cn2c(CCc3c(C)n[nH]c3C)n[nH]c2=O)cc1`, for which the INHIBITION is -5.08%.

For `CN(CC(=O)NC1CC1)C(=O)c1csc(Br)c1`, the INHIBITION is 37.2%.

As to `CSCC(=O)N(C)Cc1ccc(N(C)C)cc1`, the INHIBITION was found to be 47.4%.

On to `CC(C)Sc1ncccc1C(=O)NCc1cccc(N(C)C)c1`, for which the INHIBITION was determined as 19.6%.

With `CN(C)CCN1C(=O)CCCC12CCCN(C(=O)c1ccncc1)C2` (stereo not drawn), the INHIBITION is given as 5.68%.

For `COc1ccc(CN(Cc2cnc(N)nc2)CC2CCCO2)c(OC)c1` (stereo not drawn), the INHIBITION came out at 23.2%.

Consider `COc1c(C2CCCN2Cc2nc(C3CC3)no2)c(C)nn1C` (stereo not drawn), for which the INHIBITION is reported as 52.3%.

Regarding `CN(C)C(=O)CNC(=O)CCn1ncc2c(Cl)cccc21`, the INHIBITION is -15.8%.

On to `Cc1cncc(C2CCN(C(=O)CCc3ccnn3C)CC2)n1`, for which the INHIBITION was determined as 6.32%.

Take `COCC(=O)N1CCO[C@H]2[C@H](OCc3cccnc3)CC[C@@H]21`: the INHIBITION amounted to -15.7%.

Regarding `CC(C(=O)NC(N)=O)N1CCN(c2ccc(C#N)cc2F)CC1` (stereo not drawn), the INHIBITION worked out at -45%.

`Cn1cnc2c1CCN(Cc1csc(Cc3ccccc3)n1)C2`: the INHIBITION amounted to -3.7%.

On to `Cc1nn(C)c2c(N3CCCC3)nc(C3CC3)nc12`, for which the INHIBITION is 34.5%.

On to `COc1ccc(CN2CCN(Cc3nccn3C)C(C)C2)cc1F` (stereo not drawn), for which the INHIBITION came to -85.6%.

As to `COc1cccc(OC2CN(C(=O)CCn3cnc4ccccc43)C2)c1`, the INHIBITION was found to be 70%.
